Potency, outcome and max response data for five compounds are collected here from PubChem BioAssay (NCATS).

A number with no mark means an inactive call. Inconclusive results are not listed. Activity calls are given as the source filed them. Calls come from the whole dose curve; as a rule, active = well fitted curve in the direction sought with a large enough effect; inconclusive = small, poorly fitted or top-dose-only effect, or another doubt; inactive = no such curve, though single readings can be large; an effect the other way counts as inactive or inconclusive.

The nature of assay [1]: P-glycoprotein substrates identified in KB-8-5-11 adenocarcinoma cell line, qHTS therapeutic library screen (AID 1346987). Note: nearly all actives have a fitted effect of over 65% in size. Note: potency is the fitted concentration of half-maximal effect. The gist of the method: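 Compounds are pinned in dose-response onto KB-8-5-11 cells (500 cells/well, colchicine-free medium) and left 72 h at 37 degree C. CellTiter-Glo luminescence then yields AC50 values.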
The target of assay [2] is Calcium and integrin-binding protein 1 (Homo sapiens) (UniProt Q99828). Nature of the assay: Primary qHTS for Identification of Calcium Integrin Binding Protein 1 (CIB1) Competitor (AID 1508620).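 Note: GST tagged CIB1 binding a fluorescein labelled alphaIIb integrin peptide tracer; top concentration of the series differs between compounds; % is set by controls: 0 for no effect and ±100 for the full control effect.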 The gist of the method: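 Fluorescence polarization competition: CIB1-GST (1 uM final) preincubated with compound 15 min at room temperature, then FITC-labeled alphaIIb peptide (100 nM final) added for another 15 min. Polarization read at Ex 480/Em 540.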
A general note: Quantitative high-throughput screening tests each substance at several concentrations.

Assay [3] is described as follows: Primary qHTS for inhibitors of nuclear receptor binding SET domain protein 2 (NSD2) in an isogenic RCH-ACV NSD2 p.E1099K mutant (9B) (AID 1645876). Note: nearly all actives have a fitted effect of over 70% in size. Note: potency is the fitted concentration of half-maximal effect.
Assay [4] concerns the target Phospholipid hydroperoxide glutathione peroxidase GPX4 (Homo sapiens) (UniProt P36969). Nature of the assay: Primary qHTS Assay for Inhibitors of Recombinant Selenoprotein Glutathione Peroxidase 4 (GPX4) (AID 1845192). Note: nearly all actives have a fitted effect of over 65% in size. In short, it runs like this:
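qHTS, GR-coupled: GPX4 200 nM + cpd 30 min RT → GSH 1 mM, NADPH 0.5 mM, GR 100 nM → CHP 0.5 mM start; fluor 340/450 at t0 and t15 min; no-enzyme wells as control.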

Assay [5] deals with Luciferin 4-monooxygenase (Photinus pyralis) (UniProt P08659). Nature of the assay: Primary firefly luciferase (FLuc) qHTS assay for identification of artifact compounds. (AID 1845220). Note: nearly all actives have a fitted effect of over 60% in size. The following applies: outcome: dose series up to 54.1 µM unless noted. In short, it runs like this: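 qHTS, 15 min compound preincubation with substrate (10 uM luciferin, 10 uM ATP) at RT, then 10 nM FLuc; 5 min; luminescence; % inhibition vs no-enzyme/DMSO controls, 4-parameter Hill fit.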

In assay [6] the test system is Nanoluciferase (engineered Oplophorus gracilirostris luciferase). The assay can be described thus: Primary Nanoluciferase (NLuc) qHTS assay for identification of artifact compounds. (AID 1845222). Note: potency is the fitted concentration of half-maximal effect. In short, it runs like this:
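Luminescence read-out of secreted NLuc in S16 cell conditioned medium (1:55); compounds tested with 15 min RT preincubation, then Nano-Glo substrate 1:100, 5 min. % inhibition vs no-enzyme and DMSO controls, 4-parameter Hill fit.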

For the next assay, the system named is CRL-7250. Nature of the assay: Cytotoxic Profiling of Annotated Libraries Using Quantitative High-Throughput Screening (AID 1296008). For max response: % is set by controls: 0 for no effect and ±100 for the full control effect. Note: nearly all actives have a fitted effect of over 60% in size. Note: potency is the fitted concentration of half-maximal effect. The conditions noted are these: Five cell lines viability, CellTiter-Glo ATP luminescence, 48-72 h; max response: stronger effect = lower value. The gist of the method: (§1)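 Compounds were pin-transferred onto cells and incubated 48 or 72 hr at 37 degree Celsius, 95% humidity. CellTiter-Glo was added, plates sat 10 min at room temperature, then ATP-coupled luminescence was imaged as the viability read-out.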

The next assay concerns HEK293. Described as above. The conditions noted are these: Five cell lines viability, CellTiter-Glo ATP luminescence, 48-72 h; max response: stronger effect = lower value. In short, it runs like this:
as §1
In general terms: In ATP-based viability assays light output follows the ATP content of the culture.

The next assay deals with HaCat. The assay is described as above. The conditions noted are these: Five cell lines viability, CellTiter-Glo ATP luminescence, 48-72 h; max response: stronger effect = lower value. In short, it runs like this: as §1
The subject of a further assay is NIH3T3. The assay is described as above. The conditions noted are these: Five cell lines viability, CellTiter-Glo ATP luminescence, 48-72 h; max response: stronger effect = lower value. The gist of the method:
as §1

The next assay concerns C33A. The assay can be described thus: Primary qHTS to identify gynecologic anti-cancer compounds using libraries of approved drugs and bioactive compounds (AID 1345084). Note: nearly all actives have a fitted effect of over 55% in size. Note: potency is the fitted concentration of half-maximal effect. The conditions noted are these: Gynecologic cancer cell panel viability, ATPlite luminescence, 48 h; series mostly up to 57.5 µM. The gist of the method: (§2)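 48 h compound exposure at 37 C, 5% CO2; five-point qHTS. ATPlite luminescence readout of cell ATP.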

The next assay relates to CAOV3. Described as above. The conditions noted are these: Gynecologic cancer cell panel viability, ATPlite luminescence, 48 h; series mostly up to 57.5 µM. In short, it runs like this:
as §2

The test system of a further assay is CASKI. The description is as above. The conditions noted are these: Gynecologic cancer cell panel viability, ATPlite luminescence, 48 h; series mostly up to 57.5 µM. The gist of the method: as §2
Another assay deals with Es-2. The description is as above. The conditions noted are these: Gynecologic cancer cell panel viability, ATPlite luminescence, 48 h; series mostly up to 57.5 µM. The gist of the method:
as §2

Another assay relates to Hek293T. Described as above. The following applies: Gynecologic cancer cell panel viability, ATPlite luminescence, 48 h, control line for the selectivity index; series mostly up to 57.5 µM. The gist of the method:
as §2

The subject of a further assay is JEG-3. Described as above. The following applies: Gynecologic cancer cell panel viability, ATPlite luminescence, 48 h; series mostly up to 57.5 µM. The gist of the method: as §2
The test system of a further assay is OV90. The description is as above. The following applies: Gynecologic cancer cell panel viability, ATPlite luminescence, 48 h; series mostly up to 57.5 µM. The gist of the method:
as §2

In a further assay the test system is PA-1. The description is as above. The conditions noted are these: Gynecologic cancer cell panel viability, ATPlite luminescence, 48 h; series mostly up to 57.5 µM. In short, it runs like this: as §2
Another assay deals with Tov-21-G. The description is as above. The conditions noted are these: Gynecologic cancer cell panel viability, ATPlite luminescence, 48 h; series mostly up to 57.5 µM. In short, it runs like this:
as §2

A further assay concerns Tov112D. The assay is described as above. The conditions noted are these: Gynecologic cancer cell panel viability, ATPlite luminescence, 48 h; series mostly up to 57.5 µM. The gist of the method: as §2

Sequence of Calcium and integrin-binding protein 1 (Homo sapiens) (Q99828 whole entry, looked up): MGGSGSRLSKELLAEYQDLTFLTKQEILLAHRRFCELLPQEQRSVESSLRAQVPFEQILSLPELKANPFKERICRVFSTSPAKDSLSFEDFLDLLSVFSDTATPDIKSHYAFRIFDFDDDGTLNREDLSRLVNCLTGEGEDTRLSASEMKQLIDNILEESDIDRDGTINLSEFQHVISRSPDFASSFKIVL
Sequence of Phospholipid hydroperoxide glutathione peroxidase GPX4 (Homo sapiens) (P36969 whole entry, looked up): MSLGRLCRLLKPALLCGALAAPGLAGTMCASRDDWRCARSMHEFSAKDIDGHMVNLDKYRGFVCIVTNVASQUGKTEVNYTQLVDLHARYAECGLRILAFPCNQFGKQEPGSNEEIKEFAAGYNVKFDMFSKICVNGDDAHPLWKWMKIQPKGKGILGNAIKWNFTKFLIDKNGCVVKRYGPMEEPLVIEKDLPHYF

Consider `CC1CCCC(O)CC(=O)Cc2cc(O)cc(O)c2C(=O)O1` (stereo not drawn), for which the Potency entry (in assay [1]; in assay [2]; in [3]; in [4]; in assay [6]; in the assay with C33A) was “inactive” in each case. Moreover, the Potency entry with CAOV3, in the assay on CASKI, with Es-2, in the assay on Hek293T, with JEG-3 and in the assay on OV90 was “inactive” in each case. For the same compound, the Potency result with PA-1, in the assay with Tov-21-G and in the assay on Tov112D was “inactive” throughout. The result (in [5]; in the assay with HaCat) was inactive. In addition, the max response in the assay on CRL-7250 was -9.43%; in the assay with HEK293 it was 4.64%; in the assay on NIH3T3, 2.95%.
Turning to `COC(=O)[C@]12CCCC(C)(C)C1CCc1cc(C(C)C)c(O)c(O)c12` (stereo partly drawn), the Potency result (in assay [1]; in [2]; in assay [3]; in assay [4]; with C33A; in the assay with CAOV3) was “inactive” each time. In addition, the Potency result in the assay on CASKI, in the assay with Es-2, in the assay on Hek293T, with JEG-3, with OV90 and in the assay with PA-1 was “inactive” each time. In addition, the Potency entry with Tov-21-G and in the assay on Tov112D was “inactive” in each case. In addition, the result (in assay [5]; with HaCat) was inactive. For the same compound, in assay [6], the Potency was 18.6 µM (active). Further, the max response in the assay with CRL-7250 was -0.302%; with HEK293 it was 3.53%; with NIH3T3 it was 2.35%.
Regarding `CC(=O)OC[C@]12C[C@H](O)C(C)=C[C@H]1O[C@@H]1[C@H](O)[C@@H](O)[C@@]2(C)[C@]12CO2`, the Potency in assay [1] was 4.04 µM (active); in assay [3] it was 898 nM (active); in the assay with CRL-7250 it was 4.04 µM (active); in the assay with HEK293 it was 1.01 µM (active); with HaCat, 10.1 µM (active); with NIH3T3, 1.43 µM (active). The Potency is 5.62 µM (active) in the assay with C33A; 3.98 µM (active) in the assay with CAOV3; 7.94 µM (active) in the assay with CASKI; 6.31 µM (active) with Es-2; 1.78 µM (active) in the assay with Hek293T; 12.6 µM (active) with OV90. For the same compound, the Potency with PA-1 was 2 µM (active); with Tov-21-G, 8.91 µM (active); in the assay with Tov112D, 10 µM (active). Also, the Potency entry in [2], in [4] and in assay [6] was “inactive” throughout. For the same compound, the outcome in assay [5] was inactive.
For `CC(=O)O[C@@H]1[C@H]2CC[C@H]3[C@@](C)(O)[C@@H]4C[C@H](O)C(C)(C)[C@@]4(O)[C@H](O)C[C@@]13C[C@@]2(C)O`, the Potency entry (in assay [1]; in assay [3]; in assay [4]; in assay [6]; in the assay with C33A; in the assay on CAOV3) was “inactive” in each case. In addition, the Potency entry in the assay on CASKI, in the assay on Es-2, in the assay with Hek293T, with JEG-3, with OV90 and in the assay on PA-1 was “inactive” throughout. Besides, the Potency result in the assay on Tov-21-G and with Tov112D was “inactive” throughout. Further, the result (in assay [5]; in the assay on CRL-7250) was inactive. Further, the results for the max response in the assay with HEK293, in the assay on HaCat and in the assay with NIH3T3 were 2%, -9.56% and 4.65%, respectively.
With `COc1ccsc1CNCC[C@@]1(c2ccccn2)CCOC2(CCCC2)C1`, the Potency result (in assay [1]; in assay [2]; in assay [3]; in assay [4]; in assay [6]; in the assay on C33A) was “inactive” in each case. In addition, the Potency result with CAOV3, with CASKI, in the assay with Es-2, in the assay on Hek293T, with JEG-3 and with OV90 was “inactive” each time. For the same compound, the Potency entry in the assay on PA-1, with Tov-21-G and with Tov112D was “inactive” each time. In assay [5], the compound was called inactive. Further, the max response in the assay with CRL-7250 is -5.82%; with HEK293, -0.102%; in the assay on HaCat, -8.27%; in the assay on NIH3T3, -1.76%.
